Legend:
Assay in all cases: PBM binding z-score (relative to random genomic background probes); higher = stronger binding; sequences stand for … in GC…GCGATTGACAGCGTAGAATGAAGG
[1] = tested on: PPARg:RXRa DBDmut IVT, anti-RXR (DBD mutation: RXRa K156A/R161A, NR concentration 270 nM, RXRa partner concentration 90 nM)
Method in brief: (§1)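 Custom Agilent 4×180K protein-binding microarrays carried double-stranded probes, each with a 34-nt variable region. These regions held direct-repeat seeds, single-nucleotide variants, half-site ablations and random human genomic background sequences. Ligand-free nuclear receptor dimers were incubated on the arrays for 1 h, antibodies against each partner (one per run) detected binding, and scanned fluorescence was regression-normalized. Binding z-scores take the random background probes as reference.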

[2] = tested on: PPARg:RXRa IVT, anti-PPARg (NR concentration 270 nM, RXRa partner concentration 90 nM)
Method in brief: as §1

[3] = tested on: PPARg DBDmut:RXRa IVT, anti-PPARg (DBD mutation: PPARg1 K132A/R137A, NR concentration 270 nM, RXRa partner concentration 90 nM)
Method in brief: as §1

[4] = tested on: PPARg DBDmut IVT, anti-PPARg (DBD mutation: PPARg1 K132A/R137A, NR concentration 270 nM)
Method in brief: as §1

[5] = tested on: PPARg homodimer (NR concentration 180 nM)
Method in brief: as §1

[6] = tested on: PXR:RXRa (NR concentration 270 nM, RXRa partner concentration 90 nM)
Method in brief: as §1

[7] = tested on: PXR homodimer (NR concentration 270 nM)
Method in brief: as §1

[8] = tested on: RARa:RXR (NR concentration 270 nM, RXRa partner concentration 90 nM)
Method in brief: as §1

[9] = tested on: RARa homodimer (NR concentration 270 nM)
Method in brief: as §1

[10] = tested on: RARb:RXRa (NR concentration 270 nM, RXRa partner concentration 90 nM)
Method in brief: as §1

[11] = tested on: RARb homodimer (NR concentration 270 nM)
Method in brief: as §1

[12] = tested on: RARg:RXRa (NR concentration 270 nM, RXRa partner concentration 90 nM)
Method in brief: as §1

[13] = tested on: RARg homodimer (NR concentration 270 nM)
Method in brief: as §1

[14] = tested on: RXRa DBDmut IVT, anti-RXR (DBD mutation: RXRa K156A/R161A, NR concentration 90 nM)
Method in brief: as §1

[15] = tested on: RXRa homodimer (NR concentration 180 nM)
Method in brief: as §1

[16] = tested on: THRa:RXRa (NR concentration 90 nM, RXRa partner concentration 90 nM)
Method in brief: as §1

[17] = tested on: THRa homodimer (NR concentration 90 nM)
Method in brief: as §1

[18] = tested on: VDR:RXRa (NR concentration 270 nM, RXRa partner concentration 90 nM)
Method in brief: as §1

[19] = tested on: VDR homodimer (NR concentration 270 nM)
Method in brief: as §1

Sequence | PBM binding z-score [1] | PBM binding z-score [2] | PBM binding z-score [3] | PBM binding z-score [4] | PBM binding z-score [5] | PBM binding z-score [6] | PBM binding z-score [7] | PBM binding z-score [8] | PBM binding z-score [9] | PBM binding z-score [10] | PBM binding z-score [11] | PBM binding z-score [12] | PBM binding z-score [13] | PBM binding z-score [14] | PBM binding z-score [15] | PBM binding z-score [16] | PBM binding z-score [17] | PBM binding z-score [18] | PBM binding z-score [19]
CAAACTAGGTCAAGAGGTCGAAGTCCGCTTCCCG | 8.31 | 7.97 | 1.18 | 0.351 | 3.87 | 3.56 | 0.441 | 4.93 | 1.54 | 4.44 | 4.4 | 6.21 | 5.88 | 1.72 | 5.59 | 3.34 | 1.01 | 4.04 | 2.2
GCTAGTAGGCCATTTGGGTCACTCAATGACGGGC | 5.94 | 5.02 | -0.157 | -0.997 | 0.311 | 0.202 | -0.242 | 0.598 | -0.704 | 1.47 | 2.03 | 0.972 | 1.33 | 0.0324 | 0.766 | 1.75 | 0.382 | 0.995 | 0.26
CAAACTAGGTCAAAGCTCAAAGTCGAGCCAACCA | 8.73 | 8.57 | 5.63 | 0.922 | 1.88 | 1.33 | 0.241 | 2.86 | 0.284 | 3.84 | 2.4 | 4.14 | 4.25 | 1.91 | 3.7 | 2.39 | 0.666 | 1.74 | 0.583
TCATATAGGTAAATGCTAGATGAAAGTCCGATCT | 3.61 | 1.84 | 0.931 | 1.42 | -0.0567 | 0.422 | 0.0659 | 0.328 | 0.951 | 0.201 | -0.248 | 0.314 | 0.454 | 1.15 | 0.617 | -0.0472 | -0.457 | 0.802 | 0.317
CCTTACGGGTCAATGTTATAGCACGGGTGGTACG | 1.71 | 2.59 | 0.14 | 0.289 | 1.3 | 2.45 | -0.0609 | 3.35 | 0.558 | 3.57 | 2.54 | 4.03 | 3.85 | 0.842 | 4.04 | 1.85 | -0.227 | 2.57 | 0.834
GGAACGAGGGCAAAGTTGATAGCTTCTGTCGACG | 4.1 | 4.11 | 0.574 | 0.0846 | 0.712 | 0.96 | 0.104 | 1.34 | -0.449 | 2.14 | 1.06 | 1.82 | 1.32 | 2.55 | 1.72 | 1.13 | -0.251 | 1.09 | 1.22
CTCGAAAGGTCGTGCTCAGGTGGGTATACCAAAC | 0.456 | 1.65 | 0.375 | 0.179 | 1.84 | 3.14 | 0.555 | 3.84 | 0.327 | 3.9 | 2.65 | 4.38 | 3.96 | 1.68 | 4.59 | 2.57 | 0.504 | 3.24 | 1.08
CCTTACGGGTCAATCCAGGTTATAGCATCGGAGT | 3.11 | 3.6 | 0.439 | -0.233 | 1.18 | 5.42 | 0.705 | 3.74 | 0.489 | 3.44 | 3 | 4.49 | 4.17 | 1.75 | 4.31 | 4.93 | 0.547 | 4.64 | 1.32
TGAATGAGGTTATAGATCAGGGAACGTGGCGTCG | 1.18 | 1.89 | 1.37 | 0.361 | 1.11 | 0.894 | 0.211 | 1.58 | 0.661 | 1.34 | 0.339 | 1.36 | 1.02 | 0.491 | 2 | 2.05 | 0.416 | 1.06 | 0.618
CAAACTAGGTAACGAAAGGTCAAAGTCGAATGAC | 7.04 | 6.76 | 1.27 | 1.33 | 3.34 | 5.5 | 1.94 | 5.55 | 2.01 | 4.38 | 4.76 | 5.68 | 5.08 | 1.05 | 6.35 | 4 | 1.16 | 4.87 | 2.25
TATACAGTGTCAAAGGCCAGAGTACGAATGTCGA | 0.051 | 2.04 | 0.51 | 1.14 | 0.46 | 0.552 | 0.236 | 1.33 | 0.548 | 1.88 | 1.59 | 1.53 | 1.65 | -0.125 | 1.49 | 0.336 | -0.189 | 0.815 | 0.636
CGTCCAAGGTCATAGGAGGTCAGTGTAGACAGAT | 3.65 | 4.6 | 0.558 | 0.275 | 4.52 | 6.7 | 3.78 | 6.16 | 1.57 | 5.32 | 5.63 | 6.73 | 7.24 | 3.82 | 6.53 | 5.46 | 3.59 | 6.49 | 4.71
ATCTCTAGGTAACAAATTCAGTGAAAGAGAGGAC | 2.5 | 2.57 | 1.67 | 1.65 | 0.744 | 0.225 | 0.486 | 0.657 | 1.4 | 0.701 | 0.688 | 0.707 | 0.762 | -0.0663 | 0.508 | 1.02 | 0.762 | 0.375 | 0.435
TCTAGTAGATCAAAGGTTAAGAAAGCCGAAGCCT | 2.37 | 3.82 | 0.0215 | 0.532 | 1.09 | 1.86 | -0.328 | 2.97 | 0.336 | 1.72 | 1.26 | 1.37 | 0.721 | 0.713 | 3.04 | 1.19 | -0.728 | 1.37 | -0.063
CCTAGCAGGACAATCTGGGTCACTCAAGGCTTGA | 4.78 | 5.33 | -0.134 | -0.424 | 0.6 | 0.609 | -0.664 | 1.67 | -0.343 | 1.42 | 2.13 | 1.2 | 1.42 | 0.379 | 1.09 | 3.07 | 0.761 | 0.704 | 0.0931

— the supplement of paper PMC6555819
